# In ChEMBL document CHEMBL4513216, “Probing the Open Global Health Chemical Diversity Library for Multistage-Active Starting Points for Next-Generation Antimalarials” (ACS Infect Dis, 2020):
# Out of some 68,000 compounds screened, about 2,700 (4%) showed an effect of 50% or more. For the sample, strong results were picked, then their nearest neighbours and some compounds at random.
# Tested on: Plasmodium berghei
# Assay: Screen against P. berghei liver stage (PbLuc), transformed with Luciferase, at 2uM
# Type: functional, HepG2
# Settings: tested at 2 uM
row,Structure (SMILES),INHIBITION
1,CC(C)c1nc2c(n1C)CCN(CC(=O)Nc1ccc(Cl)cn1)C2,51.92%
2,CN(C)S(=O)(=O)N1CC[C@]2(O)CCN(c3ncccn3)C[C@@H]2C1,13.51%
3,CCCc1nc(C(=O)N[C@H]2COC[C@@H]2N2CCN(C)CC2)cs1,-0.83%
4,O=C(CC1COCCN1)N1CCCN(C2Cc3ccccc3C2)CC1 (stereo not given),46.02%
5,Cc1ccc(Cl)cc1N1CCC(CNC(=O)Cn2cccn2)C1 (stereo not given),-48.41%
6,COCC(=O)N[C@H]1C[C@@H](Cc2cc(CN3CCOCC3)on2)C1(C)C,19.39%
7,Cc1ccc(C)n1-c1c(C(=O)NCC(C)N(C)C)cnn1C (stereo not given),28.5%
8,CC(C)c1nccn1C1CCCN(C(=O)c2ccc3c(c2)OCO3)C1 (stereo not given),4.5%
9,O=C(Cn1cccn1)NCC1CCCN(Cc2ccccc2)C1 (stereo not given),81.59%
10,CN1CCC(N(C)C[C@H]2CC[C@@H](Cc3ccc4occc4c3)O2)CC1,-10.59%
11,OC1(Cn2ccc3ncccc32)CCN(Cc2ccccn2)CC1,7.86%
12,Cc1nnc(SC2CCN(c3sccc3C#N)C2=O)[nH]1 (stereo not given),6%
13,O=C1CC(c2ccc(Cl)c(Cl)c2)c2c(n3ccsc3nc2=O)N1 (stereo not given),24.44%
14,Cc1ncsc1C(=O)N(C)CCc1ccncc1,-3.38%
15,Cc1cc(C(F)(F)F)nn1C(C)C(=O)NN1CCN(C)CC1 (stereo not given),32.88%
16,c1ccc(C2CCN(c3ncnc4c3CCNC4)CC2)cc1,-3.14%
17,Cn1ccnc1CN1CCN(CC(O)c2ccc(F)c(F)c2)CC1 (stereo not given),56.67%
18,CCn1cnnc1CNC(=O)N1CCN(c2cccs2)CC1,54.85%
19,CCOC(C)c1noc(CN(C)C(=O)c2cc3ccccn3c2)n1 (stereo not given),52.08%
20,O=C(CCc1nc(Cl)n[nH]1)N1CCC2(CCCNC2=O)C1 (stereo not given),-35.22%
21,CCCn1nc2c(cc1=O)CN(Cc1ncc(C(C)(C)C)o1)CC2,27.85%
22,CN1CCc2[nH]cnc2C12CCN(C(=O)c1noc3c1CCCC3)CC2,-15.03%
23,CCc1nc(-c2noc3ccc(C(=O)NCCN(C)C)cc23)co1,-18.52%
24,O=C(CC1CC1)N1Cc2nccn2CC(COc2cccnc2)C1 (stereo not given),23.97%
25,CC(C)c1noc(CCC(=O)Nc2cc(C(F)(F)F)c[nH]c2=O)n1,64.9%
26,CC(C)c1noc(-c2ccc(NC(=O)NCC(O)C(C)C)cc2)n1 (stereo not given),-10.44%
27,CCCS(=O)(=O)NC(=O)c1ccc(CC)o1,10.48%

row,Structure (SMILES),INHIBITION
1,CCn1nc(C)cc1S(=O)(=O)N1CCC2(CCCN(C(C)C)C2=O)C1 (stereo not given),55.36%
2,Cc1nc(CN2CCCC(NCCCc3ccccc3)C2)no1 (stereo not given),-6.4%
3,O=C(NC1CC1)C1CCN(c2nc3nc[nH]c(=O)c3s2)CC1,20.16%
4,CCSc1ccc(C(=O)N2CCC3(CCC(=O)N(C)C3)CC2)s1,-12.89%
5,CS(=O)(=O)N1CCOCC12CCN(Cc1ccc(F)cc1)CC2,-12.74%
6,O=C(NCCCN1CCCCC1)c1ccc(-n2ccc3ccccc32)s1,13.64%
7,Cc1cc(CN2CCCC(Cn3cncn3)C2)no1 (stereo not given),-50.13%
8,O=C(CCNC(=O)C1CCCC1)NCc1cccnc1-n1cncn1,-18.67%
9,Cc1noc(C(C)C)c1C(=O)NCCN1CCCCCC1=O,60.21%
10,COc1ccc(CC(=O)N2CC[C@H](CO)[C@H](O)C2)c(OC)c1,26.93%
11,Cc1cc(C)c(CNC(=O)C(C)Oc2ccccc2C#N)c(=O)[nH]1 (stereo not given),35.43%
12,O=C(NCC1(O)CCSC1)c1ccoc1 (stereo not given),22.4%
13,c1ccc(Cn2cc(CNCC3CCCN3c3cccnn3)cn2)cc1 (stereo not given),62.46%
14,CN1C[C@@H](NC(=O)c2ccccc2)C[C@H]1c1nc(-c2cnccn2)no1,23.26%
15,O=C(CC1CC2(CCNCC2)c2ccccc21)NCC1CC1 (stereo not given),-1.81%
16,CC(=O)N1CCN(C(=O)CNc2cccc(OC(F)F)c2C)CC1,17.61%
17,CCc1nsc(N2CCCN(C(=O)c3ccc(CC)o3)CC2)n1,-2.93%
18,CC(C)c1nc2c(n1C)CCN(CCS(=O)(=O)c1ccccc1)C2,18.35%
19,CCn1ncc2c1CCCC2NCc1cc(Cl)c(OC)c(OC)c1 (stereo not given),11.18%
20,CCN(C)C[C@@H]1CN(Cc2cnc3c(S(C)(=O)=O)cnn3c2)C[C@@H]1CO,10.91%
21,COc1ncccc1NC(=O)N1CCCC1c1cc(C)no1 (stereo not given),29.19%
22,CCc1nc(CN2CCN(C(=O)CCc3ccccc3)CC2)cs1,36.32%
23,CN(C)C(=O)CCN1CC(c2ccccc2)(c2ccccc2)CCC1=O,64.08%
24,COc1cc(CNC(C)c2cccc(Cl)c2)cc(OC)c1OC (stereo not given),27.88%
25,CCCS(=O)(=O)N1CCC(n2nc(-c3cc(C)oc3C)ccc2=O)CC1,-17.72%
26,Cn1nc(Cn2cccc2)c2c1CN(Cc1ccoc1)C2,50.32%
27,CC(C)n1nccc1NC(=O)NCCc1nc2ccc(F)cc2n1C,2.9%

row,Structure (SMILES),INHIBITION
1,CC(C)c1nc2cc(NC(=O)c3n[nH]c4c3CCC4)ccc2n1C,-12.41%
2,Cn1ncc2c1NC(=O)CC2c1ccc(O)cc1 (stereo not given),16.01%
3,CCC(O)CN1CCN(C(=O)c2cc(Cl)cc3cccnc23)CC1 (stereo not given),-28.58%
4,CCC1c2ccsc2CCN1C(=O)NCc1cccnc1N(C)C (stereo not given),8.5%
5,Cc1nc2ccc(C(=O)N3CCN(CCO)[C@@H]4CS(=O)(=O)C[C@@H]43)cc2o1,-85.34%
6,Cc1ccc(-n2ncc3c2CCCC3N)cc1C (stereo not given),-13.35%
7,Brc1cnc(NCCCOC2CCOCC2)nc1,21%
8,COCCc1noc(CNC(=O)C2CC(=O)N(C(C)(C)C)C2)n1 (stereo not given),-28.97%
9,CCCc1ccc(CN2CCC3(CCC(=O)N(CCCOC)C3)CC2)o1,-26.08%
10,CC(C)(C)C1CCC(O)(CNC(=O)CCS(C)(=O)=O)CC1 (stereo not given),-16.28%
11,Cc1c(CN2CCCC(C(=O)Nc3ccccc3)C2)cc(C#N)n1C (stereo not given),9.63%
12,CNC(=O)CCOC(=O)c1cccc(-n2cccn2)c1,55.25%
13,Cc1ccc(NC2CCN(C(=O)Cc3ccc(C)s3)CC2)nn1,-19.35%
14,NCCNS(=O)(=O)Cc1ccc(Br)cc1,50.59%
15,COCCNc1nc2c(c(NCC3CCOC3)n1)CCNCC2 (stereo not given),58.53%
16,CCc1ccc(NC(=O)N2C[C@@H]3C[C@H](C(=O)NC)[C@H](C2)O3)cc1,-56.73%
17,O=C(c1ccc(S(=O)(=O)NC2CCC2)cc1)N1CC[C@H]2CNC[C@H]21,-13.8%
18,O=C(Cc1ccsc1)NC1CCc2c(ccc(=O)n2CC2CC2)C1 (stereo not given),6.85%
19,CC1N(C)C(=O)COC12CCN(C(=O)CCc1ccccc1)CC2 (stereo not given),65.38%
20,CCN1CCNC(=O)C12CCN(C(=O)Cc1ccccn1)CC2,31.84%
21,CCc1c(C)nc(SCc2ccccn2)[nH]c1=O,50.67%
22,Cc1ccc2nc(C3CCCN3Cc3scnc3C)[nH]c2c1 (stereo not given),47.23%
23,COCc1nnc(C(=O)N2CCC(N3CCCCC3)CC2)o1,57.89%
24,O=C(c1ccsc1)N1CCN2C[C@H](OCc3ccccn3)C[C@H]2C1,53.08%
25,Cn1cc(N2CC3(COCCN(Cc4ccsc4)C3)OCC2=O)cn1 (stereo not given),-17.88%
26,CC(C)C[C@H](N)COc1cccc(F)c1Oc1ccc(Cl)cc1,32.24%
27,Cc1oncc1C(=O)NCc1cc(=O)n2c(n1)CN(C(C)C)CCC2,4.42%

row,Structure (SMILES),INHIBITION
1,CN(C)Cc1nnc(C2CCN(c3ncccn3)CC2)n1C1CC1,-61.17%
2,Cn1c(CN2CCCC2c2noc(C3CC3)n2)cc(=O)n(C)c1=O (stereo not given),12.91%
3,CCc1cc(NCC(O)CN2CCCCC2)n2ncnc2n1 (stereo not given),16.01%
4,Cc1noc(C(C)Nc2ccc3oc(C)nc3c2)n1 (stereo not given),10.04%
5,COCC1CCN(S(=O)(=O)c2ccc(C(=O)NCC(F)F)cc2)C1 (stereo not given),15.44%
6,CCC(C)N1C(=O)c2ccc(C(=O)NCCc3c[nH]cn3)cc2C1=O (stereo not given),35.09%
7,CN(CCc1cccs1)C(=O)Nc1ccc2c(c1)C(=O)N(C)CC2,5.28%
8,O=C1OCCN1CCNC(=O)C1(N2CCCCC2)Cc2ccccc2C1,51.96%
9,Cc1nc(-c2cc(C(=O)O)co2)cs1,9.95%
10,Cc1nc(O)cc(CCNC(=O)CN2CCCCCC2)n1,4.12%
11,O=C(NCC1CCCO1)N1CCN(Cc2ccc3c(c2)CCO3)CC1 (stereo not given),78.42%
12,COc1nc2c(cc1C(=O)NCCCc1nnc(N)s1)CCC2,38.32%
13,Cc1nn(C)c(C)c1C(=O)NCc1ccnc(OCC(F)(F)F)c1,11.09%
14,CC(C)c1nccn1C(C)C(=O)NC1CCOCC1 (stereo not given),1.1%
15,CCCS(=O)(=O)N1CCN(c2cc(-n3cnc(C)c3C)nc(C)n2)CC1,35.54%
16,Fc1ccc(CN2CCC3(CCCN(c4nncs4)C3)C2)cc1 (stereo not given),3%
17,COc1cc(N2CCN(Cc3ccsc3)C(CCO)C2)nc(N)n1 (stereo not given),39.92%
18,c1ccc(-c2ncc(CN3CCCCC3CCn3cccn3)cn2)nc1 (stereo not given),11.38%
19,CCn1ncc2c1NC(=O)C(C#N)C21CCCC1 (stereo not given),-12.09%
20,Cc1cc(C)n(CC2CN(CC(=O)N3CCC3)CCO2)n1 (stereo not given),-9.17%
21,CN1CCOC[C@H]1c1nc(-c2ccncc2)c[nH]1,28.45%
22,O=c1[nH]c2nc(N3CCCC3)ncc2c(=O)n1-c1cccc(F)c1,22.51%
23,CN1CC(=O)c2sc(NCCc3ccccc3)nc2C1,-24.17%
24,CC(C)n1ccnc1CN1CCOC(CCc2ccccc2)C1 (stereo not given),50.32%
